The values that follow come from publication PMC12529666, “Dysregulation of AGO2-miRNA dynamics underlies the AGO2-associated Lessel–Kreienkamp syndrome”.

What all share (experiment): RNA Bind-n-Seq (nitrocellulose filter binding and sequencing); miR-122 guide loaded in AGO2; 60 min incubation; 30 mM Tris pH 8.0, 100 mM potassium acetate, 2 mM magnesium acetate, 0.5 mM TCEP, 0.005% NP-40, 0.01 mg/ml yeast tRNA; 3 nM AGO2-miR-122, 100 nM RNA library; 60; high values mean tight binding
Holding throughout (settings): protein: recombinant; tags: His6 (N-terminal, pFastBac HTA)

In test [1] the target is AGO2 WT (phosphosite mutant background) (Homo sapiens, UniProt Q9UKV8 1-859, S387D;S824A;S828D;S831D;S834A). Put shortly: (§1)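 Fold enrichment is each target's read fraction divided by its read fraction in the input library. Sf9 insect cells expressed His-tagged AGO2 from baculovirus; the protein was loaded with a synthetic guide RNA and purified by Ni-NTA and a biotinylated capture oligo. The bound RNA was extracted, reverse-transcribed, barcode-amplified and sequenced on Illumina.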
Chain of AGO2 WT (phosphosite mutant background) (Q9UKV8 whole entry S387D/S824A/S828D/S831D/S834A): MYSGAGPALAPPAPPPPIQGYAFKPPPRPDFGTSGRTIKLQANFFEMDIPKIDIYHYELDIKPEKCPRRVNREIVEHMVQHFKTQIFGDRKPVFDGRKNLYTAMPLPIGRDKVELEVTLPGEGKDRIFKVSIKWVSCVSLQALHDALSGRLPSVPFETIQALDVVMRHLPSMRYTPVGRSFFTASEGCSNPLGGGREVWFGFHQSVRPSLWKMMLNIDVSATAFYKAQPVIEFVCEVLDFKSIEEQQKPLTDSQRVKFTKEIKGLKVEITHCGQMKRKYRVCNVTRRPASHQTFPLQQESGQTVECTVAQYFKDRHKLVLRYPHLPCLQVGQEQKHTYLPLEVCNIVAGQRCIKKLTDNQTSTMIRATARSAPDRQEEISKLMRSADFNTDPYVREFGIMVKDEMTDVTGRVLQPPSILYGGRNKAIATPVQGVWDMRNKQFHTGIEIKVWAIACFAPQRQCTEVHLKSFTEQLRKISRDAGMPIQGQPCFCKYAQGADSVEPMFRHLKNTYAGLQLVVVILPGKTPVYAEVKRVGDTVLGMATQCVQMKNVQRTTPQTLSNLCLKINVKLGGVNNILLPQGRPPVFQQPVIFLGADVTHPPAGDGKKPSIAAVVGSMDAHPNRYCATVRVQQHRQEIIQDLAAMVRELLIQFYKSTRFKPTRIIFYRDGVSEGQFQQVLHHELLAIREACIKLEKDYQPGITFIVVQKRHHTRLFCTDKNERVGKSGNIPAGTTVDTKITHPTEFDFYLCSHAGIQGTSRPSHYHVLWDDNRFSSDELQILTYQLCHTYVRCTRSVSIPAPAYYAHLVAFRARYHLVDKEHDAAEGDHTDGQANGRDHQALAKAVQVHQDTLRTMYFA

The target in the next test is AGO2 L192P (Homo sapiens, UniProt Q9UKV8 1-859, L192P;S387D;S824A;S828D;S831D;S834A). Put shortly:
as §1

The next test addresses AGO2 A367P (Homo sapiens, UniProt Q9UKV8 1-859, A367P;S387D;S824A;S828D;S831D;S834A). Put shortly:
as §1

Another test has as its target AGO2 T357M (Homo sapiens, UniProt Q9UKV8 1-859, T357M;S387D;S824A;S828D;S831D;S834A). Put shortly: as §1
A further test deals with AGO2 F182del (Homo sapiens, UniProt Q9UKV8 1-859, S387D;S824A;S828D;S831D;S834A;del182-182). Summed up:
as §1

Chain of AGO2 T357M (Q9UKV8 whole entry T357M/S387D/S824A/S828D/S831D/S834A): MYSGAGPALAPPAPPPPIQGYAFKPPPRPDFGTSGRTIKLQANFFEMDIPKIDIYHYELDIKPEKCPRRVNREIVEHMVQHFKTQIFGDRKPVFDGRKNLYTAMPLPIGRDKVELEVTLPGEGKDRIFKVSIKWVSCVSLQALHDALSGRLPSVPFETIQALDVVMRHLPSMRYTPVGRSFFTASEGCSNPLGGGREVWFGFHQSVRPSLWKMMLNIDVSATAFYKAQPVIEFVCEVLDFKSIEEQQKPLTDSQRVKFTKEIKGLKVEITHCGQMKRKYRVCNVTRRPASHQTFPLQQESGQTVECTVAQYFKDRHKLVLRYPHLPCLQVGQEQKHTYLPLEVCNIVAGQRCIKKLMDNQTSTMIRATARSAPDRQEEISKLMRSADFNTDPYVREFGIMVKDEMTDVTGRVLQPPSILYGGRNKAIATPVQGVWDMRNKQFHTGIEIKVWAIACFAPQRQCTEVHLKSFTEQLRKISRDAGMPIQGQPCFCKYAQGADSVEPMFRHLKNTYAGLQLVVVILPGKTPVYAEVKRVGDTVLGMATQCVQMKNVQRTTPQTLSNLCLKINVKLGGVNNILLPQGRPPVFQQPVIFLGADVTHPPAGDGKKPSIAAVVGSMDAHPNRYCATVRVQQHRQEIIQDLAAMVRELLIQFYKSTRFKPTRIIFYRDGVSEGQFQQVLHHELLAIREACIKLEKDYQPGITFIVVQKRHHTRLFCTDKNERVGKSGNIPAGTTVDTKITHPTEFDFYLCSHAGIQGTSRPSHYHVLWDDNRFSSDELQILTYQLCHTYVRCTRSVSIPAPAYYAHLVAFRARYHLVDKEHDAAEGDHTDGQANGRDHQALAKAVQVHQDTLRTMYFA
Chain of AGO2 F182del (Q9UKV8 other isoform, or with tags, fused parts or gaps S387D;S824A;S828D;S831D;S834A;del182-182): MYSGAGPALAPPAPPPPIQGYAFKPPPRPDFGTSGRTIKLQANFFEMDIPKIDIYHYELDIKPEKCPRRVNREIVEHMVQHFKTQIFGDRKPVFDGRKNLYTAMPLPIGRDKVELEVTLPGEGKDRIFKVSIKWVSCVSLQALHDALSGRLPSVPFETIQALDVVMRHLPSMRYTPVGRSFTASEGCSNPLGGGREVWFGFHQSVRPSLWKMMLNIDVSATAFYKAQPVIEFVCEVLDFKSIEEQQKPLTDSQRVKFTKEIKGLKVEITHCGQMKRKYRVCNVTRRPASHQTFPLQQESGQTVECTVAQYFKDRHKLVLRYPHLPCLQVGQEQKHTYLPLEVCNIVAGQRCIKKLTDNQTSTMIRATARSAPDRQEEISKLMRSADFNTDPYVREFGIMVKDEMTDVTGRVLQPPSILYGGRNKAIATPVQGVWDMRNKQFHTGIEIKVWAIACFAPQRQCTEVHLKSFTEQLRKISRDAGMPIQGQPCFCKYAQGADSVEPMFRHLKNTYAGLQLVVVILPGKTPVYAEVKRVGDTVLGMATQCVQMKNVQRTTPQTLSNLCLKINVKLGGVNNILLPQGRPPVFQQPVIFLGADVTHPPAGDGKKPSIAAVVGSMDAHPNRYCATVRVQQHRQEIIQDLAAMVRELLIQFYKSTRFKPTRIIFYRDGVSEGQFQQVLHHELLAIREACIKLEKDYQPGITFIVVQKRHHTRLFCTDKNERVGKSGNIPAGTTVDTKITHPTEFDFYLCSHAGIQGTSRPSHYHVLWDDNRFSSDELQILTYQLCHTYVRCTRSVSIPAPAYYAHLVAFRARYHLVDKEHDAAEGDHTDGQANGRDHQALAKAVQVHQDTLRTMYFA
Chain of AGO2 L192P (Q9UKV8 whole entry L192P/S387D/S824A/S828D/S831D/S834A): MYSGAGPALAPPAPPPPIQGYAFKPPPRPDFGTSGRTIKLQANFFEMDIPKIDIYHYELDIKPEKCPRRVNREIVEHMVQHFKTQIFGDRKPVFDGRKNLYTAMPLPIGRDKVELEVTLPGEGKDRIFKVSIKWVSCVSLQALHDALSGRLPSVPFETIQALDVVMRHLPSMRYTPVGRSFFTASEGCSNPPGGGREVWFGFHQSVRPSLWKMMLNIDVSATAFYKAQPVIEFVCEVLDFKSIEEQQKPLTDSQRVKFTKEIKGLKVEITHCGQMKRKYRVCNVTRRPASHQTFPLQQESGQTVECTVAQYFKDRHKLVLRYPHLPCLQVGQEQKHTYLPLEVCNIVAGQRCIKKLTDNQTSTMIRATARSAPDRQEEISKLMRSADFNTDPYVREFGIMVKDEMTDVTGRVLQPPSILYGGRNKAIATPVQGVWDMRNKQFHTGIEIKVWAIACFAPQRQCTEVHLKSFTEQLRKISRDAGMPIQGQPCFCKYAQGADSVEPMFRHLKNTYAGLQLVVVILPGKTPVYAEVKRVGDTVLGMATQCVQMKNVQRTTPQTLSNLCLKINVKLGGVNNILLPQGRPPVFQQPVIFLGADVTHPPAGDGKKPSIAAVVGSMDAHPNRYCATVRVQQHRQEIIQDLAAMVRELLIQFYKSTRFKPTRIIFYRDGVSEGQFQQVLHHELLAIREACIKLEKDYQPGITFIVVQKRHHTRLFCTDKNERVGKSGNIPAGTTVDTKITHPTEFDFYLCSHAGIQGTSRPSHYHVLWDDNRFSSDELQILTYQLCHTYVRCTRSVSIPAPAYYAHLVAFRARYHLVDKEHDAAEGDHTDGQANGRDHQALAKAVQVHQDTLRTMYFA
Chain of AGO2 A367P (Q9UKV8 whole entry A367P/S387D/S824A/S828D/S831D/S834A): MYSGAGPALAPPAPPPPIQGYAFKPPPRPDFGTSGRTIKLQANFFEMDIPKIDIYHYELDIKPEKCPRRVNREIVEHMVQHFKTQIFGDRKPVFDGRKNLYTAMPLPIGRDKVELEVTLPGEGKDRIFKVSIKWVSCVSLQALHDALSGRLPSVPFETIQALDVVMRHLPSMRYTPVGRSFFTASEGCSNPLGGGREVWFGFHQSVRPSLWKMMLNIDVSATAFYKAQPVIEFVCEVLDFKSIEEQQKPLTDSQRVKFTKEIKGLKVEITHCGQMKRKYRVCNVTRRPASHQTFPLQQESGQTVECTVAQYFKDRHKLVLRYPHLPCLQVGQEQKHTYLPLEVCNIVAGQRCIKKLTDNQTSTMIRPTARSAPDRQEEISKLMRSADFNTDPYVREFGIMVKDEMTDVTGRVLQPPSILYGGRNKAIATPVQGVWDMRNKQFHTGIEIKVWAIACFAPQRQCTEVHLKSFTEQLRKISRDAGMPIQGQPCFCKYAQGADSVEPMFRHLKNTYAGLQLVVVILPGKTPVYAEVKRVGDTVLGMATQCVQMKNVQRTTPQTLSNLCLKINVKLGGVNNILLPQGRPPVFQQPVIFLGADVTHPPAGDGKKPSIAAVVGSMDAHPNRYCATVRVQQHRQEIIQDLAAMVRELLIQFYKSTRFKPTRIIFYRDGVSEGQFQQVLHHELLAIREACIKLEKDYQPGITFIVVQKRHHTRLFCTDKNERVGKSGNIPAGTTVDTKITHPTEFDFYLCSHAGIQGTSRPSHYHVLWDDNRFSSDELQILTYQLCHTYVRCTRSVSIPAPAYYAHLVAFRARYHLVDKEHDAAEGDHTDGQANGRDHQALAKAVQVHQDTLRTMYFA

B1: ATACTTTA (ssRNA)
RNA 1: GAGUUCUACAGUCCGACGAUCCCAACAUACUUUACACCUGGAAUUCUCGGGUGCCAA
RNA 2: UGGAGUGUGACAAUGGUGUUUG
DNA 1: GATCGTCGGACTGTAGAACTC
DNA 2: TTGGCACCCGAGAATTCCA
modifications: constant regions annealed to DNA blockers; guide miR-122 5' phosphate
As to B1, the binding signal is 0.121 fold enrichment over input in test [1], 0.536 fold enrichment over input with AGO2 L192P, 0.174 fold enrichment over input in the test with AGO2 A367P and 0.643 fold enrichment over input with AGO2 T357M.

B2: GCACTTCA (ssRNA)
RNA 1: GAGUUCUACAGUCCGACGAUCCCAACGCACUUCACACCUGGAAUUCUCGGGUGCCAA
RNA 2: UGGAGUGUGACAAUGGUGUUUG
DNA 1: GATCGTCGGACTGTAGAACTC
DNA 2: TTGGCACCCGAGAATTCCA
modifications: constant regions annealed to DNA blockers; guide miR-122 5' phosphate
Take B2: the binding signal in test [1] was 0.149 fold enrichment over input; with AGO2 L192P, 0.575 fold enrichment over input; with AGO2 A367P, 0.348 fold enrichment over input; in the test with AGO2 T357M it was 0.655 fold enrichment over input; in the test with AGO2 F182del, 0.82 fold enrichment over input.

B3: GCACTCTG (ssRNA)
RNA 1: GAGUUCUACAGUCCGACGAUCCCAACGCACUCUGCACCUGGAAUUCUCGGGUGCCAA
RNA 2: UGGAGUGUGACAAUGGUGUUUG
DNA 1: GATCGTCGGACTGTAGAACTC
DNA 2: TTGGCACCCGAGAATTCCA
modifications: constant regions annealed to DNA blockers; guide miR-122 5' phosphate
For the molecule B3, the binding signal in test [1] is 0.143 fold enrichment over input; in the test with AGO2 L192P, 0.491 fold enrichment over input; in the test with AGO2 A367P, 0.33 fold enrichment over input; in the test with AGO2 T357M it was 0.457 fold enrichment over input; in the test with AGO2 F182del, 0.887 fold enrichment over input.

B4: GTATCCCA (ssRNA)
RNA 1: GAGUUCUACAGUCCGACGAUCCCAACGUAUCCCACACCUGGAAUUCUCGGGUGCCAA
RNA 2: UGGAGUGUGACAAUGGUGUUUG
DNA 1: GATCGTCGGACTGTAGAACTC
DNA 2: TTGGCACCCGAGAATTCCA
modifications: constant regions annealed to DNA blockers; guide miR-122 5' phosphate
Regarding B4, the binding signal in test [1] was 0.162 fold enrichment over input; in the test with AGO2 L192P, 0.517 fold enrichment over input; in the test with AGO2 A367P, 0.408 fold enrichment over input; with AGO2 T357M, 0.614 fold enrichment over input; with AGO2 F182del, 0.832 fold enrichment over input.

B5: GTGCTCCG (ssRNA)
RNA 1: GAGUUCUACAGUCCGACGAUCCCAACGUGCUCCGCACCUGGAAUUCUCGGGUGCCAA
RNA 2: UGGAGUGUGACAAUGGUGUUUG
DNA 1: GATCGTCGGACTGTAGAACTC
DNA 2: TTGGCACCCGAGAATTCCA
modifications: constant regions annealed to DNA blockers; guide miR-122 5' phosphate
As to B5, the binding signal in test [1] is 0.149 fold enrichment over input; with AGO2 L192P, 0.546 fold enrichment over input; with AGO2 A367P it was 0.535 fold enrichment over input; with AGO2 T357M, 0.617 fold enrichment over input; in the test with AGO2 F182del it was 0.426 fold enrichment over input.

B6: ATGCTTCA (ssRNA)
RNA 1: GAGUUCUACAGUCCGACGAUCCCAACAUGCUUCACACCUGGAAUUCUCGGGUGCCAA
RNA 2: UGGAGUGUGACAAUGGUGUUUG
DNA 1: GATCGTCGGACTGTAGAACTC
DNA 2: TTGGCACCCGAGAATTCCA
modifications: constant regions annealed to DNA blockers; guide miR-122 5' phosphate
For B6, the binding signal in test [1] was 0.135 fold enrichment over input; with AGO2 L192P, 0.573 fold enrichment over input; in the test with AGO2 A367P, 0.309 fold enrichment over input; with AGO2 T357M, 0.582 fold enrichment over input; in the test with AGO2 F182del, 0.842 fold enrichment over input.

B7: GCGTCTCA (ssRNA)
RNA 1: GAGUUCUACAGUCCGACGAUCCCAACGCGUCUCACACCUGGAAUUCUCGGGUGCCAA
RNA 2: UGGAGUGUGACAAUGGUGUUUG
DNA 1: GATCGTCGGACTGTAGAACTC
DNA 2: TTGGCACCCGAGAATTCCA
modifications: constant regions annealed to DNA blockers; guide miR-122 5' phosphate
With B7, the binding signal is 0.14 fold enrichment over input in test [1]; 0.529 fold enrichment over input with AGO2 L192P; 0.271 fold enrichment over input in the test with AGO2 A367P; 0.646 fold enrichment over input with AGO2 T357M; 0.747 fold enrichment over input with AGO2 F182del.

B8: ACGCTCCA (ssRNA)
RNA 1: GAGUUCUACAGUCCGACGAUCCCAACACGCUCCACACCUGGAAUUCUCGGGUGCCAA
RNA 2: UGGAGUGUGACAAUGGUGUUUG
DNA 1: GATCGTCGGACTGTAGAACTC
DNA 2: TTGGCACCCGAGAATTCCA
modifications: constant regions annealed to DNA blockers; guide miR-122 5' phosphate
Consider B8, for which the binding signal in test [1] was 5.29 fold enrichment over input; in the test with AGO2 L192P it was 12.3 fold enrichment over input; with AGO2 A367P, 13.1 fold enrichment over input; with AGO2 T357M, 2.94 fold enrichment over input; with AGO2 F182del it was 16.9 fold enrichment over input.

B9: ATATTTCA (ssRNA)
RNA 1: GAGUUCUACAGUCCGACGAUCCCAACAUAUUUCACACCUGGAAUUCUCGGGUGCCAA
RNA 2: UGGAGUGUGACAAUGGUGUUUG
DNA 1: GATCGTCGGACTGTAGAACTC
DNA 2: TTGGCACCCGAGAATTCCA
modifications: constant regions annealed to DNA blockers; guide miR-122 5' phosphate
For B9, the binding signal in test [1] was 0.141 fold enrichment over input; with AGO2 L192P it was 0.626 fold enrichment over input; in the test with AGO2 A367P, 0.373 fold enrichment over input; with AGO2 T357M it was 0.697 fold enrichment over input; with AGO2 F182del, 1.09 fold enrichment over input.

B10: ATGTTCCA (ssRNA)
RNA 1: GAGUUCUACAGUCCGACGAUCCCAACAUGUUCCACACCUGGAAUUCUCGGGUGCCAA
RNA 2: UGGAGUGUGACAAUGGUGUUUG
DNA 1: GATCGTCGGACTGTAGAACTC
DNA 2: TTGGCACCCGAGAATTCCA
modifications: constant regions annealed to DNA blockers; guide miR-122 5' phosphate
B10: the binding signal in test [1] is 0.148 fold enrichment over input; with AGO2 L192P, 0.552 fold enrichment over input; with AGO2 A367P, 0.299 fold enrichment over input; with AGO2 T357M it was 0.682 fold enrichment over input; with AGO2 F182del, 0.701 fold enrichment over input.
